# Measured values taken from the supplement of paper PMC10849652.
# Targets with a hit are over-represented here; the source holds about 8,800 in all. About 0.5% of all pairs of compound and target were hits. Values without a mark were called inactive.
# Legend:
# Assay in all cases: log2 fold change, soluble protein after heating vs DMSO (PISA); higher = thermal stabilisation; K562 lysate, 10 uM; active = over 0.2 and 3.5 SD of the protein, either way, in both replicates (recomputed)
# lapatinib = compound: CS(=O)(=O)CCNCc1ccc(-c2ccc3ncnc(Nc4ccc(OCc5cccc(F)c5)c(Cl)c4)c3c2)o1 [lapatinib]
# In short: (§1)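 Soluble protein was defined as the supernatant remaining after 21,000xg for 90 min, following pooling of heated aliquots and adjustment to 0.5% NP-40 at 4°C. Before that, crude K562 extract at 1 mg/mL protein in PBS pH 7.4 with 1 mM MgCl2 was treated with 10 μM compound for 30 min and heated for 3 min across 48°C-58°C. Quantification used TMTpro 16plex LC-MS/MS with channel sums equalised, and values are log-two fold changes in thermal stability relative to solvent controls from duplicates.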
# pictilisib = compound: CS(=O)(=O)N1CCN(Cc2cc3nc(-c4cccc5[nH]ncc45)nc(N4CCOCC4)c3s2)CC1 [pictilisib]
# In short: as §1
# crizotinib = compound: C[C@@H](Oc1cc(-c2cnn(C3CCNCC3)c2)cnc1N)c1c(Cl)ccc(F)c1Cl [crizotinib]
# In short: as §1
# [1] = compound: C[C@H](C1=CC=C(C=C1)C(=O)NC2=C3C=CNC3=NC=C2)N
# In short: as §1
# duvelisib = compound: C[C@H](Nc1ncnc2nc[nH]c12)c1cc2cccc(Cl)c2c(=O)n1-c1ccccc1 [duvelisib]
# In short: as §1
# gandotinib = compound: Cc1cc(Nc2cc(CN3CCOCC3)c3nc(C)c(Cc4ccc(Cl)cc4F)n3n2)n[nH]1 [gandotinib]
# In short: as §1
# tozasertib = compound: Cc1cc(Nc2cc(N3CCN(C)CC3)nc(Sc3ccc(NC(=O)C4CC4)cc3)n2)n[nH]1 [tozasertib]
# In short: as §1
# doramapimod = compound: Cc1ccc(-n2nc(C(C)(C)C)cc2NC(=O)Nc2ccc(OCCN3CCOCC3)c3ccccc23)cc1 [doramapimod]
# In short: as §1
# bafetinib = compound: Cc1ccc(NC(=O)c2ccc(CN3CC[C@H](N(C)C)C3)c(C(F)(F)F)c2)cc1Nc1nccc(-c2cncnc2)n1 [bafetinib]
# In short: as §1
# [2] = compound: Cc1cccc(CC(=O)N2CCc3c2ccc(-c2cn(C)c4ncnc(N)c24)c3F)n1
# In short: as §1
# Chain of UniProt Q9Y5Q9 (Q9Y5Q9 whole entry, looked up): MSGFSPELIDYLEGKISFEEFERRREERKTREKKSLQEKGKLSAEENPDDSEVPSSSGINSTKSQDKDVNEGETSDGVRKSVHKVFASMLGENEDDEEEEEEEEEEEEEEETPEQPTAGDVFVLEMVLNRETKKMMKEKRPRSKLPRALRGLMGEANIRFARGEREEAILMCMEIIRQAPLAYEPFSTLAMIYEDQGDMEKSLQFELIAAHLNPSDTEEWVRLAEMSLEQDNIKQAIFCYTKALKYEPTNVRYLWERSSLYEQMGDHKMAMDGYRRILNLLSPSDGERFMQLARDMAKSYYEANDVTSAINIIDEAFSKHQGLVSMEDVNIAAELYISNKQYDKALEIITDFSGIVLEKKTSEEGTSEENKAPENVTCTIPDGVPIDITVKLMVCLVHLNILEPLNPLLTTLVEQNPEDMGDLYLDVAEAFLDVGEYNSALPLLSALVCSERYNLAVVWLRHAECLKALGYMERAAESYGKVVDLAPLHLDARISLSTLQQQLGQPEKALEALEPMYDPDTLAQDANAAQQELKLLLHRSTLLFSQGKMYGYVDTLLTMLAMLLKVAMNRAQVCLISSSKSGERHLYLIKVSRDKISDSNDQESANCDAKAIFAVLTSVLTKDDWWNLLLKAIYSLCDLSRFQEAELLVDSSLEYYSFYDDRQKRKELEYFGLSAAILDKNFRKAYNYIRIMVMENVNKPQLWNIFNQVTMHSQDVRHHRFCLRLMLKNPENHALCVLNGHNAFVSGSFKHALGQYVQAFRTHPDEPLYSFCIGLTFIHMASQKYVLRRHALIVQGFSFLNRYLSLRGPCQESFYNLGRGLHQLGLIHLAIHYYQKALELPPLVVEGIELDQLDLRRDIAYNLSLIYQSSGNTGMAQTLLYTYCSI
# Chain of UniProt P16278 (P16278 whole entry, looked up): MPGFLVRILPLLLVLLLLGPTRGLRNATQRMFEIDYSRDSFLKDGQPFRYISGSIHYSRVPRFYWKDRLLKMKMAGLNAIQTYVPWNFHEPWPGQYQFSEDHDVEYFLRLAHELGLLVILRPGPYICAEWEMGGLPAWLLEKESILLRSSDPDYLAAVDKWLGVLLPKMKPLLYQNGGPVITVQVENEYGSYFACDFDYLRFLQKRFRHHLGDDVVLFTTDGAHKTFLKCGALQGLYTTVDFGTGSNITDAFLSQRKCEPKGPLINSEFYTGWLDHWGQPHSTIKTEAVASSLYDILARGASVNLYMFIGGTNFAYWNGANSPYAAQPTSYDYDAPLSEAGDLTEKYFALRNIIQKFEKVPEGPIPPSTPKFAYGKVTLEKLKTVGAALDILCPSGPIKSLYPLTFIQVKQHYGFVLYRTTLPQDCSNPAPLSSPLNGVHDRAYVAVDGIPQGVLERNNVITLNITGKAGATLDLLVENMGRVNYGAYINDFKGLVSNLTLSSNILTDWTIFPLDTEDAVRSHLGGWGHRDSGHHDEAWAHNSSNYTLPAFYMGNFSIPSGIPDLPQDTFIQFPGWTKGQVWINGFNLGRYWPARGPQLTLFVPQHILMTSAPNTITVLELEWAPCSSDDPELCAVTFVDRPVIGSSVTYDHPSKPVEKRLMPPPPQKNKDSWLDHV
# Chain of UniProt P09211 (P09211 whole entry, looked up): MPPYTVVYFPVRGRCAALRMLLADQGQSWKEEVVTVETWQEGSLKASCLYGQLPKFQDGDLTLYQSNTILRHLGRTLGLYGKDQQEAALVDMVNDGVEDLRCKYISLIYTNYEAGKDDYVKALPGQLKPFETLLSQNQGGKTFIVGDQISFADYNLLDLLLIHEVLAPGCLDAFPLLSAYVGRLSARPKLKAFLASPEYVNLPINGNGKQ
# Chain of UniProt Q9BVP2 (Q9BVP2 whole entry, looked up): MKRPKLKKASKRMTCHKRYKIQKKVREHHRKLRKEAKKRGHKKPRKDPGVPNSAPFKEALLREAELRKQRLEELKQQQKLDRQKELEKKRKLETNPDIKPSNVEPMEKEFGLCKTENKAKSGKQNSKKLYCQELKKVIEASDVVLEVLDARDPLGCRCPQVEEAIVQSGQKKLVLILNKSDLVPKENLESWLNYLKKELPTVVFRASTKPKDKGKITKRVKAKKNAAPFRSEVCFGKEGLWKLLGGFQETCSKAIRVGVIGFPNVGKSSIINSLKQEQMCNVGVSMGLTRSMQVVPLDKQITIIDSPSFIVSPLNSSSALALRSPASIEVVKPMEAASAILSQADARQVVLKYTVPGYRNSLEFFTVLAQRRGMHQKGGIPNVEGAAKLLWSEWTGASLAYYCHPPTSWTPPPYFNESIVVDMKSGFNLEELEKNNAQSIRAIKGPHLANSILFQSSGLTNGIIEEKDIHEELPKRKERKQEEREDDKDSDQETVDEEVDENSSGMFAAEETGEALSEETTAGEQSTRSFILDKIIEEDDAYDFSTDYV
# Chain of UniProt Q9H4A6 (Q9H4A6 whole entry, looked up): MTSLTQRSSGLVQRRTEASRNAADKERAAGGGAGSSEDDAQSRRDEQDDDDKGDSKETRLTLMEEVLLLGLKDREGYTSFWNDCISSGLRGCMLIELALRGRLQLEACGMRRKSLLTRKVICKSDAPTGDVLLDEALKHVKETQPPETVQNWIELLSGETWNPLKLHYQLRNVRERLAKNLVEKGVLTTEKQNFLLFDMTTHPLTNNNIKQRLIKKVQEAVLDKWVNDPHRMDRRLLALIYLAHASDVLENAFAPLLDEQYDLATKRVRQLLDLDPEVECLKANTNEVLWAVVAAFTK
# Chain of UniProt Q92769 (Q92769 whole entry, looked up): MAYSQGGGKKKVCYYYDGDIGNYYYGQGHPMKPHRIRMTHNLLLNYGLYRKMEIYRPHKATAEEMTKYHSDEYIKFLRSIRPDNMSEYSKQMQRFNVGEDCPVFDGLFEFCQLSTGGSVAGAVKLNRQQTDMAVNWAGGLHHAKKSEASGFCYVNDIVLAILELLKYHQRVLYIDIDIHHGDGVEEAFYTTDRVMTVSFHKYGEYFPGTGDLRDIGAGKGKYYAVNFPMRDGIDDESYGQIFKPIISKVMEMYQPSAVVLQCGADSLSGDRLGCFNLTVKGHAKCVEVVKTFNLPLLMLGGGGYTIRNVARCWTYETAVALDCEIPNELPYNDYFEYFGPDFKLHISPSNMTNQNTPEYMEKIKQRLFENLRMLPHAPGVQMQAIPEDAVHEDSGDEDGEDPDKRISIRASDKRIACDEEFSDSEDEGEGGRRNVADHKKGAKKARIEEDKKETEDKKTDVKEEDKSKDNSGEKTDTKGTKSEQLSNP
# Chain of UniProt P52655 (P52655 whole entry, looked up): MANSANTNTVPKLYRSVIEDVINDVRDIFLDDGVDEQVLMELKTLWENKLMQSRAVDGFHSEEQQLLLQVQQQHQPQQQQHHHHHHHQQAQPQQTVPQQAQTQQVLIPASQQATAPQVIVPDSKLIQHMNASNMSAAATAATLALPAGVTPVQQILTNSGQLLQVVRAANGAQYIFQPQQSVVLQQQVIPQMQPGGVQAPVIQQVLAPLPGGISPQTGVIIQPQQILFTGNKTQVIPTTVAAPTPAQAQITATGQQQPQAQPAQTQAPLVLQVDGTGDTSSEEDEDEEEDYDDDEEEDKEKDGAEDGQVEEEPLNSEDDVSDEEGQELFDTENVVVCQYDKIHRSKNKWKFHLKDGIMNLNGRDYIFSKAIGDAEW
# Chain of UniProt Q92759 (Q92759 whole entry, looked up): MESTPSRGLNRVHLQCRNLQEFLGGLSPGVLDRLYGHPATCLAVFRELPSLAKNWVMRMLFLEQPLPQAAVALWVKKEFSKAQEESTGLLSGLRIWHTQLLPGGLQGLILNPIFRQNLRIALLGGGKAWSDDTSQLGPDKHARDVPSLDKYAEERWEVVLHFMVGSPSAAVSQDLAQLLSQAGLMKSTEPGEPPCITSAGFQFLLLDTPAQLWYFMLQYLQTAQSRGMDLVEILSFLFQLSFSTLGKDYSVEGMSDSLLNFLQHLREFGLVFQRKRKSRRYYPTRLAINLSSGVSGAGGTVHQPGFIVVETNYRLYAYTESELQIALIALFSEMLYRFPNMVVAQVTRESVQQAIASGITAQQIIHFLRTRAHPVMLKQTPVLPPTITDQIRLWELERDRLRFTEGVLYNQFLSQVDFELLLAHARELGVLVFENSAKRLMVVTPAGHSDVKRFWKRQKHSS
# Chain of UniProt Q99871 (Q99871 whole entry, looked up): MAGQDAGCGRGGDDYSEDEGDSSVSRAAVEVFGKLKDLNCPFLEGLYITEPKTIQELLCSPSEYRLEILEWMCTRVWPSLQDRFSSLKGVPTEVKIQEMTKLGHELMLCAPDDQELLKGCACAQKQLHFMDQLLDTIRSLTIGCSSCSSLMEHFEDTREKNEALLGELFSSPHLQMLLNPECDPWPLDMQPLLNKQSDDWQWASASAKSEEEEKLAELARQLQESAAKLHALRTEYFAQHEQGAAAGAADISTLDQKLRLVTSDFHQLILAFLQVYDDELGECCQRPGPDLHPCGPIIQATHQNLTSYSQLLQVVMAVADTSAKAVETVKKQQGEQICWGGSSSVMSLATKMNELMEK
# Chain of UniProt P11142 (P11142 whole entry, looked up): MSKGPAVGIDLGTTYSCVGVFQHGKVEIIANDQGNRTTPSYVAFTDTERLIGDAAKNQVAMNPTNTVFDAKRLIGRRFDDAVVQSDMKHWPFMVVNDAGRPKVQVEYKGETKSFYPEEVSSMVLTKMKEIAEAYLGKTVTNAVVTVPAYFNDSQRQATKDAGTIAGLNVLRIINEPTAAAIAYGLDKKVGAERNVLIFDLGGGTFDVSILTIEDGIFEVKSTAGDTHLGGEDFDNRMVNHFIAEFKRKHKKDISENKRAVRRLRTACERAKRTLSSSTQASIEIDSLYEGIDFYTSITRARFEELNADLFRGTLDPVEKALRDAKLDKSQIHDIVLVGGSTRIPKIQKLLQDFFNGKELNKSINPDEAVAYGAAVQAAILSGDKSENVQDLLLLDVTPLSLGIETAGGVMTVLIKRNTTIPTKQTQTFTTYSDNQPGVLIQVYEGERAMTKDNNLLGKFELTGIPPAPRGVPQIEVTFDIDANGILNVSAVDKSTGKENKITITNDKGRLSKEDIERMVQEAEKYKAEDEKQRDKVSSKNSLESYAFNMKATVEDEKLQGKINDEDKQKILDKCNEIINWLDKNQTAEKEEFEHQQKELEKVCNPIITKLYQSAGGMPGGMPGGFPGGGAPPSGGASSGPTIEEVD
Target,log2 fold change (lapatinib),log2 fold change (pictilisib),log2 fold change (crizotinib),log2 fold change [1],log2 fold change (duvelisib),log2 fold change (gandotinib),log2 fold change (tozasertib),log2 fold change (doramapimod),log2 fold change (bafetinib),log2 fold change [2]
GTF3C3 (UniProt Q9Y5Q9),-0.043,-0.051,-0.093,-0.108,0.017,-0.037,0.009,0.012,-0.045,0.084
GOLPH3 (UniProt Q9H4A6),0.007,-0.013,-0.123,-0.049,0.005,0.034,0.025,0.031,-0.073,0.045
HNRNPLL (UniProt Q8WVV9),0.017,-0.026,-0.038,-0.01,-0.016,-0.031,0,0.01,-0.031,0.027
GUSB (UniProt P08236),-0.097,-0.012,-0.044,-0.547 (active),0.017,0.228,0.02,0.037,-0.057,0.27
HEATR6 (UniProt Q6AI08),-0.014,-0.033,-0.112,-0.037,0.084,0.003,-0.003,-0.011,0.054,0.045
HSD17B10 (UniProt Q99714),-0.031,-0.013,0.002,-0.049,0.013,0.022,-0.031,-0.008,0,0.026
HNRNPM (UniProt P52272),-0.001,0.063,0.025,-0.011,-0.022,0.02,-0.019,-0.113,-0.029,0.053
HNRNPD isoform 2 (UniProt Q14103),0.047,0.043,0.034,0.559 (active),0.015,-0.085,0.004,-0.023,0.095,-0.108
KEAP1 (UniProt Q14145),-0.005,-0.023,-0.007,0,0.026,0.019,-0.017,0.01,0,0.008
GLB1 (UniProt P16278),-0.02,0.001,-0.003,-0.017,0.004,0.012,-0.084,0.016,-0.03,0.008
GLUL (UniProt P15104),0.04,0.015,0.066,0.213 (active),0.019,-0.093,-0.026,0.014,0.013,-0.147
HDAC6 (UniProt Q9UBN7),-0.019,-0.085,-0.039,0.014,0.065,-0.017,0.002,0.012,-0.069,-0.01
H2AFY (UniProt O75367),-0.021,0.036,0.051,-0.135,0.01,0.084,-0.108,-0.138,-0.011,0.049
HAUS7 isoform 2 (UniProt Q99871),0.022,0.012,-0.053,0.102,-0.063,-0.156,-0.113,0.072,-0.139,0.015
HACE1 (UniProt Q8IYU2),-0.05,0.005,0.026,-0.491 (active),0.033,0.302,-0.036,0.015,-0.036,0.426
INF2 (UniProt Q27J81),0.024,-0.019,-0.043,0.002,-0.051,-0.001,0.04,0.049,-0.068,0.128
KCTD20 (UniProt Q7Z5Y7),-0.064,0.039,-0.077,0.006,-0.082,0.006,-0.119,-0.01,0.007,-0.005
HDAC2 (UniProt Q92769),-0.006,0.002,0.057,-0.047,-0.028,0.018,0.014,-0.05,-0.021,0.028
GSK3B isoform 2 (UniProt P49841),-0.083,0.191,0.003,0.018,-0.02,0.59,-0.078,0.03,-0.041,-0.06
HK2 (UniProt P52789),-0.003,-0.017,-0.069,0.043,0.007,-0.056,0.007,0.05,-0.076,0.004
KDM5B isoform 2 (UniProt Q9UGL1),-0.006,-0.041,-0.02,-0.003,0,0.257,0.13,-0.033,-0.013,0.29
HNRNPUL2 (UniProt Q1KMD3),-0.037,-0.028,-0.033,-0.002,0.012,-0.005,0.009,-0.008,-0.009,0.043
HSPA8 (UniProt P11142),0.004,0.022,0.023,0.012,0.005,-0.014,0.006,0.001,0.059,-0.01
GSTP1 (UniProt P09211),-0.015,0.021,-0.018,-0.025,0.001,-0.035,-0.007,-0.006,0.01,0.003
GNL3 (UniProt Q9BVP2),-0.058,-0.018,-0.134,0.097,0.004,-0.115,-0.013,0.039,-0.128,-0.031
HMGCL (UniProt P35914),-0.005,-0.029,0.012,0.033,0.002,-0.029,0.026,0.008,-0.016,-0.031
GTF2A1 (UniProt P52655),0.034,0.011,0.055,0.327 (active),0.009,-0.141,0.064,0.028,0.026,-0.111
GRB10 (UniProt Q13322),-0.029,-0.034,-0.028,-0.125,0.029,0.016,-0.06,0.021,-0.049,0.099
HEATR3 (UniProt Q7Z4Q2),-0.003,0,-0.074,-0.006,-0.005,-0.078,-0.021,0.027,-0.064,0.031
GTF2H4 (UniProt Q92759),-0.026,0.027,-0.025,0.061,-0.01,-0.14,0.031,0,-0.039,0.038
